40 molecules from ChEMBL document CHEMBL3433997, “St. Jude Leishmania screening dataset” (2016) can be followed below.

As a reminder, the inhibition is the change of the read-out against control, counted positive when it falls.

The target in the first assay is Solute carrier family 2, facilitated glucose transporter member 1 (Homo sapiens) (UniProt P11166). The experiment in a line: ST_JUDE_LEISH: Cytotoxicity at 2uM final concentration against transgenic Leishmania Mexicana promastigotes LmGLUT1 that are glucose transport deficient and complemented with the human glucose transporter GLUT1. Activity is measured by DNA content using SYBR green in vitro. The assay is classed as functional.
Sequence of Solute carrier family 2, facilitated glucose transporter member 1 (Homo sapiens) (P11166 whole entry): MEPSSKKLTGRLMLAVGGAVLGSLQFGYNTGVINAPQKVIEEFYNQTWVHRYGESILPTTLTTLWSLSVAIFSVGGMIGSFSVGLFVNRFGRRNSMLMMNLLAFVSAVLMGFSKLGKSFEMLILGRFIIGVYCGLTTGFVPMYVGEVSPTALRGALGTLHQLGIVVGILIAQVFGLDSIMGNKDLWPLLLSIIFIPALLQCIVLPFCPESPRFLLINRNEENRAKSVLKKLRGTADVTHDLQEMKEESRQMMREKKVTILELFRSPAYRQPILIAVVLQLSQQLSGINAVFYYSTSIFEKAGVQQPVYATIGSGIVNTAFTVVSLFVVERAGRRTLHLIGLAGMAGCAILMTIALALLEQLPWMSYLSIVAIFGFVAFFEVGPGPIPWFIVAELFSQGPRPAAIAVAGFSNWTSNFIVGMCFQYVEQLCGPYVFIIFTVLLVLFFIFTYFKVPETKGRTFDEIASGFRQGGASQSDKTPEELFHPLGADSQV
On to `O=C(/C=C/c1ccc(-c2nc3ccc(Cl)cc3[nH]2)cc1)NCc1cccc(F)c1`, for which the inhibition was determined as 4.5%.
As to `Cc1onc(-c2ccccc2Cl)c1C(=O)Nc1cc(Cl)c(Cl)cc1Cl`, the inhibition was found to be 3.43%.
Still for that read-out and setting: for `O=C(Nc1cn(-c2ccc(OCc3cccc(F)c3)c(Cl)c2)c2ncncc12)c1ccncc1` the value was 1.53%; for `CN1CCCN(Cc2ccc(-c3ccc(NC(=O)c4ccc(Cl)cc4)cc3)cc2)CC1`, 63.1%; for `CCOc1c(CCNCCCCNCCc2ccc3ccccc3c2OCC)ccc2ccccc12`, 111%.
Turning to `CSc1ccccc1NC(=S)NC1CCN(CCCCCNC(=O)/C=C/c2ccc(Cl)c(Cl)c2)CC1`, the inhibition came out at 4.66%.
Still for that read-out and setting: for `Cc1ccc2[nH]c(NC#N)nc2c1` the value was 0.53%; for `Cc1cc(=NN=Cc2ccccc2F)c2cc(F)ccc2[nH]1`, 1.79%; for `CN(CCc1ccccn1)Cc1ccc(-c2ccc(-c3nc4ccccc4[nH]3)s2)cc1`, -0.34%.
Take `O=C1CCCN1CCCNCc1cccc(-c2cccc(-c3nc4cc(F)ccc4[nH]3)c2)c1`: the inhibition is 0.85%.
As for `COc1ccc(Cl)cc1C(=O)Nc1ccc(-c2nc3ccccc3[nH]2)cc1`, the inhibition was determined as 4.93%.
Still for that read-out and setting: for `O=C(Nc1ccccc1)Nc1cccc(-c2cc(CNCCc3ccccc3)sc2-c2ccncc2)c1` the value was -0.01%.
Turning to `N=C(N)Nc1nc(CCCCCCCCc2csc(NC(=N)N)n2)cs1`, the inhibition was -1.03%.
Still for that read-out and setting: for `Cn1cnc(CCNC(=O)c2ccc(-c3cccc(-c4nc5ccccc5[nH]4)c3)cc2)c1` the value was 0.8%; for `CC(C)COc1ccc(Cl)cc1Cc1nc(-c2nc3ccc(N4CCN(C)CC4)nc3[nH]2)cs1`, -3.46%.
The same measure, in the same setting: for `Cc1cccc2nc(-c3ccc(-c4ccc(CN5CCN(c6ccncc6)CC5)cc4)s3)[nH]c12` the value was 2.98%; for `N#Cc1ccc(N2CCN(Cc3cccc(-c4cccc(-c5nc6cc(F)ccc6[nH]5)c4)c3)CC2)nc1`, 3.5%.
Same read-out and setting: the same measure for `O=C(NCCc1cccc(Cl)c1Cl)c1ccc(N2CCN(c3ccncc3)CC2)nc1`: 38.6%; for `O=C(NCCc1ccccc1)N(Cc1ccccc1-c1cccc(CNCc2ccc3c(c2)OCO3)c1)C1CCN(Cc2ccccc2)CC1`: 3.72%; for `Cn1c(-c2ccccc2)cc2c3c(=O)cc(C(F)(F)F)[nH]c3ccc21`: 13.8%.
As for `FC(F)(F)c1ccc(N2CCCN(Cc3cccc(-c4ccccc4CNCc4ccc5c(c4)OCO5)c3)CC2)nc1`, the inhibition turned out to be 2.61%.
For the molecule `CCCCN(CCCC)CCCN(CCCN(CCCC)CCCC)c1cc(C)nc(Nc2ccc(Br)cc2)n1`, the inhibition was -1.21%.
Still for that read-out and setting: the same measure for `Cc1ccc(-c2ccn(Cc3ccc(OCc4ccccc4)cc3)n2)cn1.Cc1ccc(-c2ccnn2Cc2ccc(OCc3ccccc3)cc2)cn1`: 0.13%; for `O=C(NCCc1ccccc1)N(Cc1ccccc1-c1cccc(CNC2CCCC2)c1)C1CCN(Cc2ccccc2)CC1`: 8.2%; for `COc1cc2nc(N3CCC(CNC(=O)c4ccc(-c5ccc(C#N)cc5)cc4)CC3)nc(N)c2cc1OC`: 1.64%.
On the same count and under the same terms, for `Cc1cc(N[C@@H](Cc2ccccc2)C(=O)Nc2ccccc2)nc(NCC2CCCCC2)n1` the value was 12.8%.
The same measure, in the same setting: the same measure for `Cc1cccc2nc(-c3ccc(-c4ccc(CNCC5CCCO5)cc4)s3)[nH]c12` (stereo not given): 1.99%; for `CC(C)(C)OC(=O)N1CCC(C2CCN(C(=O)OC(C)(C)C)CC2)CC1`: -2.91%; for `O=S(=O)(Nc1cc2c(cc1O)CCNCC2)c1ccc(-c2ccc(Cl)cc2)cc1`: 3.27%.
For `O=C(NCC1CCCCC1)c1cc(=O)c2ccccc2o1`, the inhibition is 8.02%.
The same measure, in the same setting: the same measure for `CC(=O)N/N=C/[C@H](CCc1ccccc1)NC(=O)[C@H](CC(C)C)NC(=O)c1cccc(OCCN2CCOCC2)c1`: 6.39%; for `CCn1ncc2c(NC3CCOCC3)c(CNC(=O)c3ccnn3C)c(C)nc21`: 3.11%.
Consider `COc1ccc2nc3ccccc3c(NCCN3CCN(C)CC3)c2c1`, for which the inhibition stood at 7.5%.
In the case of `CC(C)CC(NC(=O)c1cc2ccccc2s1)C(=O)N1CCCCCC1c1ccc(C(C)(C)C)cc1` (stereo not given), the inhibition was -2.77%.
Consider `CCCN1CCCN(Cc2cccc(NC(=O)c3ccc(-c4ccccc4)cc3)c2)CC1`, for which the inhibition came out at 0.74%.
The same measure, in the same setting: the same measure for `COc1ccc2[nH]ccc(=NN=Cc3cccnc3)c2c1`: 1.08%.
Same read-out and setting: the same measure for `COc1cccc(C(=O)NCc2cccs2)c1OCc1ccccc1`: 1.77%; for `Cc1sc2ncnc(Sc3nnc(N)s3)c2c1C`: 2.03%; for `COc1ccc(CNC2CCN(C)CC2)cc1-c1ccc(S(=O)(=O)NC2CCC2)c(C)c1`: 0%.
`CC(C)Sc1nc2c(c(=O)n1Cc1ccco1)C1(CCCCC1)Cc1ccccc1-2`: the inhibition came out at 2.09%.

In another assay the target is Hexose transporter 1 (Plasmodium falciparum) (UniProt O97467). The experiment in a line: ST_JUDE_LEISH: Cytotoxicity at 2uM final concentration against transgenic Leishmania Mexicana promastigotes LmPfHT that are glucose transport deficient and complemented with the Plasmodium falciparum hexose transporter. Activity is measured by DNA content using SYBR green in vitro. The assay is classed as functional.
Regarding `O=C(/C=C/c1ccc(-c2nc3ccc(Cl)cc3[nH]2)cc1)NCc1cccc(F)c1`, the inhibition is 4.66%.
The same measure, in the same setting: for `Cc1onc(-c2ccccc2Cl)c1C(=O)Nc1cc(Cl)c(Cl)cc1Cl` the value was 5.64%.
Still for that read-out and setting: for `O=C(Nc1cn(-c2ccc(OCc3cccc(F)c3)c(Cl)c2)c2ncncc12)c1ccncc1` the value was 1.05%; for `CN1CCCN(Cc2ccc(-c3ccc(NC(=O)c4ccc(Cl)cc4)cc3)cc2)CC1`, 50%.
On the same count and under the same terms, for `CCOc1c(CCNCCCCNCCc2ccc3ccccc3c2OCC)ccc2ccccc12` the value was 112%.
`CSc1ccccc1NC(=S)NC1CCN(CCCCCNC(=O)/C=C/c2ccc(Cl)c(Cl)c2)CC1`: the inhibition turned out to be 4.89%.
Turning to `Cc1ccc2[nH]c(NC#N)nc2c1`, the inhibition was 0.67%.
Still for that read-out and setting: the same measure for `Cc1cc(=NN=Cc2ccccc2F)c2cc(F)ccc2[nH]1`: 3.14%; for `CN(CCc1ccccn1)Cc1ccc(-c2ccc(-c3nc4ccccc4[nH]3)s2)cc1`: -1.13%; for `O=C1CCCN1CCCNCc1cccc(-c2cccc(-c3nc4cc(F)ccc4[nH]3)c2)c1`: 1.31%.
The same measure, in the same setting: for `COc1ccc(Cl)cc1C(=O)Nc1ccc(-c2nc3ccccc3[nH]2)cc1` the value was 3.29%; for `O=C(Nc1ccccc1)Nc1cccc(-c2cc(CNCCc3ccccc3)sc2-c2ccncc2)c1`, -0.54%; for `N=C(N)Nc1nc(CCCCCCCCc2csc(NC(=N)N)n2)cs1`, -0.76%.
Turning to `Cn1cnc(CCNC(=O)c2ccc(-c3cccc(-c4nc5ccccc5[nH]4)c3)cc2)c1`, the inhibition is 0.81%.
Same read-out and setting: for `CC(C)COc1ccc(Cl)cc1Cc1nc(-c2nc3ccc(N4CCN(C)CC4)nc3[nH]2)cs1` the value was 1.5%; for `Cc1cccc2nc(-c3ccc(-c4ccc(CN5CCN(c6ccncc6)CC5)cc4)s3)[nH]c12`, 2.29%.
Still for that read-out and setting: for `N#Cc1ccc(N2CCN(Cc3cccc(-c4cccc(-c5nc6cc(F)ccc6[nH]5)c4)c3)CC2)nc1` the value was 5.99%; for `O=C(NCCc1cccc(Cl)c1Cl)c1ccc(N2CCN(c3ccncc3)CC2)nc1`, 16.9%; for `O=C(NCCc1ccccc1)N(Cc1ccccc1-c1cccc(CNCc2ccc3c(c2)OCO3)c1)C1CCN(Cc2ccccc2)CC1`, 4.3%.
For `Cn1c(-c2ccccc2)cc2c3c(=O)cc(C(F)(F)F)[nH]c3ccc21`, the inhibition was determined as 13.1%.
With `FC(F)(F)c1ccc(N2CCCN(Cc3cccc(-c4ccccc4CNCc4ccc5c(c4)OCO5)c3)CC2)nc1`, the inhibition was -2.51%.
Same read-out and setting: the same measure for `CCCCN(CCCC)CCCN(CCCN(CCCC)CCCC)c1cc(C)nc(Nc2ccc(Br)cc2)n1`: -0.35%; for `Cc1ccc(-c2ccn(Cc3ccc(OCc4ccccc4)cc3)n2)cn1.Cc1ccc(-c2ccnn2Cc2ccc(OCc3ccccc3)cc2)cn1`: 0.76%.
On the same count and under the same terms, for `O=C(NCCc1ccccc1)N(Cc1ccccc1-c1cccc(CNC2CCCC2)c1)C1CCN(Cc2ccccc2)CC1` the value was 4.49%.
On the same count and under the same terms, the same measure for `COc1cc2nc(N3CCC(CNC(=O)c4ccc(-c5ccc(C#N)cc5)cc4)CC3)nc(N)c2cc1OC`: 1.87%; for `Cc1cc(N[C@@H](Cc2ccccc2)C(=O)Nc2ccccc2)nc(NCC2CCCCC2)n1`: 11.3%.
As for `Cc1cccc2nc(-c3ccc(-c4ccc(CNCC5CCCO5)cc4)s3)[nH]c12` (stereo not given), the inhibition was determined as 2.71%.
For the molecule `CC(C)(C)OC(=O)N1CCC(C2CCN(C(=O)OC(C)(C)C)CC2)CC1`, the inhibition is -1.6%.
On to `O=S(=O)(Nc1cc2c(cc1O)CCNCC2)c1ccc(-c2ccc(Cl)cc2)cc1`, for which the inhibition is -0.71%.
Regarding `O=C(NCC1CCCCC1)c1cc(=O)c2ccccc2o1`, the inhibition worked out at 10.2%.
As for `CC(=O)N/N=C/[C@H](CCc1ccccc1)NC(=O)[C@H](CC(C)C)NC(=O)c1cccc(OCCN2CCOCC2)c1`, the inhibition stood at 8.07%.
Still for that read-out and setting: for `CCn1ncc2c(NC3CCOCC3)c(CNC(=O)c3ccnn3C)c(C)nc21` the value was 2.89%; for `COc1ccc2nc3ccccc3c(NCCN3CCN(C)CC3)c2c1`, 5.93%.
In the case of `CC(C)CC(NC(=O)c1cc2ccccc2s1)C(=O)N1CCCCCC1c1ccc(C(C)(C)C)cc1` (stereo not given), the inhibition is -0.83%.
Same read-out and setting: the same measure for `CCCN1CCCN(Cc2cccc(NC(=O)c3ccc(-c4ccccc4)cc3)c2)CC1`: 0.03%; for `COc1ccc2[nH]ccc(=NN=Cc3cccnc3)c2c1`: -2.41%; for `COc1cccc(C(=O)NCc2cccs2)c1OCc1ccccc1`: 0.89%.
Same read-out and setting: the same measure for `Cc1sc2ncnc(Sc3nnc(N)s3)c2c1C`: 3.89%.
As for `COc1ccc(CNC2CCN(C)CC2)cc1-c1ccc(S(=O)(=O)NC2CCC2)c(C)c1`, the inhibition is -0.22%.
The same measure, in the same setting: the same measure for `CC(C)Sc1nc2c(c(=O)n1Cc1ccco1)C1(CCCCC1)Cc1ccccc1-2`: 2.03%.
